In PubChem BioAssay:

Test: binders from COS7 lysate, DM2A8 probe, primary screen, torsin A project, cell lysate, small-molecule microarray, fluorescence 635/667 (AID 1065)
Conditions: higher = more signal, COS7 lysate expressing mutant human TOR1A

Compared with `O=C1N(Cc2ccccc2)c2ccccc2[C@@H]2OC(c3ccc(OCCCO)cc3)=N[C@]12Cc1ccccc1`, `[N-]=[N+]=Nc1ccccc1[C@@H]1OC(c2ccc(OCCCO)cc2)=N[C@]1(Cc1ccccc1)C(=O)NCC(O)CO` (stereo partly specified) is higher in composite z-score: -0.603 for the first, 2.11 for the second.

Compared with `CCCCCCCCCCC(O)C1C=CC2C(=O)N(C)C(=O)C2N1NC(=O)OC(C)(C)C` (stereo unspecified), `C[N+](C)(C)CCCC[C@@H]1NC(=O)[C@H]2C[C@@H](C(=O)NCCCCCCN)[C@@H](c3ccc(O)cc3)N2C1=O` is higher in composite z-score: -0.127 for the first, 0.713 for the second.

Compared with `OCCCC1=CC(c2ccc(CN3CCCC3)cc2)N(Cc2sc3ccccc3c2Cl)CC1` (stereo unspecified), `COc1ccc([Si](C)(C)[C@@H]2[C@@H](CCO)O[C@]3(C(=O)N(Cc4ccc(N5CCCCC5=O)cc4)c4ccccc43)[C@H]2C)cc1` is lower in composite z-score: 0.41 for the first, 0.299 for the second.

Going from `C=CCC(OC(C)=O)[C@@H]1[C@@H](N(Cc2cc3ccccc3o2)C(=O)c2ccc(-c3ccccc3)cc2)c2cc(OCCCO)ccc2N1C(=O)c1ccc2ccccc2c1` (stereo partly specified) to `CCOC(=O)C[C@H]1[C@H](OC(=O)c2cc3ccccc3oc2=O)[C@@H](NC(=O)c2ccc(-c3ccccc3)cc2)c2cc(OCCCO)ccc2N1C(=O)c1ccccc1`, the composite z-score rises from -0.262 to 1.07.

Compared with `Cc1cc(C)c(C(O)C2C=CC3C(=O)N(c4ccccc4)C(=O)C3N2Nc2ccc(C(C)C)cc2)c(C)c1` (stereo unspecified), `CN(C)c1ccc(C(O)C2C=CC3C(=O)N(c4ccccc4)C(=O)C3N2Nc2ccc([N+](=O)[O-])cc2)cc1` (stereo unspecified) is higher in composite z-score: 0.243 for the first, 0.456 for the second.

First: COc1cc(OC)c(C(O)C2C=CC3C(=O)N(c4ccccc4)C(=O)C3N2Nc2ccccc2)cc1Br (stereo unspecified)
Second: COC(=O)[C@@]1(Cc2ccc(OC)cc2)[C@H]2c3cc(C(=O)N(C)C)n(C[C@H](O)CO)c3C[C@H]2CN1C(=O)c1ccccc1
The composite z-score of the first is lower: -0.01 for the first, 1.31 for the second.

Compared with `CO[C@H]1O[C@H](CO)[C@@H](OC(=O)Nc2ccccc2-c2ccccc2)[C@H](OC(=O)Nc2ccc3c(c2)OCO3)[C@H]1OC(=O)Nc1ccc2c(c1)OCO2`, `COCCCNC(=O)[C@@]1(Cc2ccccc2CN=[N+]=[N-])N=C(c2ccc(OCCCO)cc2)O[C@H]1c1ccccc1` is higher in composite z-score: 0.866 for the first, 2.1 for the second.

Compared with `CC1CC/C=C\[C@H]2OC34C=CCN(c5ccc(Cl)cc5)C(=O)[C@H]3N(CCCCCO)C(=O)[C@]4(C)C2C(=O)O1` (stereo partly specified), `CC(C)N1CC=CC23O[C@@H]4C=CCOC(=O)[C@@H]4[C@H]2C(=O)N(CCCO)[C@@H]3C1=O` (stereo partly specified) is higher in composite z-score: -0.673 for the first, 1.64 for the second.

Going from `CC(C)N1C(=O)c2ccccc2[C@@H](C(=O)NC2CC2)[C@@H]1c1ccc(CO)cc1` to `CCOC(=O)C1=CC[C@@H](c2ccccc2C(F)(F)F)N(S(=O)(=O)c2ccc(C)cc2)[C@H]1c1ccc(C#N)cc1`, the composite z-score rises from -0.184 to 0.0813.

First: C=C(/C(=C/C[C@@H](OC(C)=O)c1cccc(OCCO)c1)c1cc(C(=O)OC)ccc1OC)C(C)C
Second: C=C(COC)C(=O)CC[C@@H](OC(=O)c1cccnc1)c1ccc(OCCO)cc1
The composite z-score of the first is higher: 1.11 for the first, 0.112 for the second.

Going from `C=C[C@@H](COC(C)=O)N(C(=O)OC(C)(C)C)S(=O)(=O)c1ccc(Br)cc1` to `COc1ccc(CN(C2=CC[C@@]3(C(N)=O)C(=O)C(Cl)=C(Cl)C(=O)[C@@]3(C#N)C2)S(=O)(=O)c2ccc(Br)cc2)cc1`, the composite z-score falls from 1.66 to -0.0483.

Compared with `CCCC[C@@H](O)C1=C(COc2ccccc2)C[C@H]2C(=O)N(C)C(=O)[C@H]2[C@H]1CO`, `COC(=O)c1cn(C[C@@H](Cc2ccccc2)NC(=O)N[C@H](CO)CCc2oc(C(C)=O)c(C(=O)OC)c2C(=O)OC)nn1` is higher in composite z-score: -0.33 for the first, 0.603 for the second.

Going from `COC(=O)c1ccc([C@H](NC(=O)c2ccco2)[C@]2(C)C[C@H]2C2CCCCC2)cc1` to `CC(C)[Si](C#C[Si](C(C)C)(C(C)C)C(C)C)(O[C@H](C)c1cn([C@H](CO)Cc2ccccc2)nn1)C(C)C`, the composite z-score rises from -0.462 to 0.585.

Test: binders of probe aFGF2 on microarray, primary screen, stem cell growth factor project, biochemical, small-molecule microarray, fluorescence 635/667 (AID 1067);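 note: measures binding of biotinylated aFGF2 protein to printed compounds on slides; z-score merges feature fluorescence and signal-to-noise across triplicate slides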
Conditions: higher = more signal

Going from `COC(=O)C(CC#Cc1ccc2c(c1)[C@]1(C(=O)N2)[C@H](C(=O)N2CCN(c3ncccn3)CC2)[C@H]2C(=O)O[C@H](c3ccccc3)[C@H](c3ccccc3)N2[C@@H]1c1ccc(OCCO)cc1)C(=O)OC` to `NC(=O)NCC#Cc1ccc2c(c1)[C@]1(C(=O)N2)[C@H](C(=O)NC[C@H](O)c2ccccc2)[C@H]2C(=O)O[C@H](c3ccccc3)[C@H](c3ccccc3)N2[C@@H]1c1ccc(OCCO)cc1`, the composite z-score rises from -0.0768 to -0.031.

Going from `COCCOC(=O)N1C(=O)[C@@]2(c3cc(C#CC4=CCCCC4)ccc31)[C@H](c1ccccc1OCCO)N1[C@H](c3ccccc3)[C@H](c3ccccc3)OC(=O)[C@H]1[C@@H]2C(=O)N1CCCCCCC1` to `CCOC(=O)C[C@H]1[C@H](OC(=O)c2cc3ccccc3oc2=O)[C@@H](NC(=O)c2ccc(-c3ccccc3)cc2)c2cc(OCCCO)ccc2N1C(=O)c1ccccc1`, the composite z-score falls from 0.0829 to 0.0407.

Compared with `CCOC(=O)C[C@H]1[C@H](OC(=O)c2ccc(C(=O)c3ccccc3)cc2)[C@@H](NC(=O)Cc2ccc(OC)cc2)c2cc(OCCCO)ccc2N1C(=O)c1ccccc1`, `C=CCC(OC(C)=O)[C@@H]1[C@@H](N(Cc2cc3ccccc3o2)C(=O)c2ccc(-c3ccccc3)cc2)c2cc(OCCCO)ccc2N1C(=O)c1ccc2ccccc2c1` (stereo partly specified) is higher in composite z-score: -0.107 for the first, 0.0405 for the second.

Going from `C=CC[C@@]1(C(=O)N2CCOCC2)N=C(c2ccc(OCCCO)cc2)O[C@@H]1c1ccccc1CN=[N+]=[N-]` to `[N-]=[N+]=Nc1ccccc1C[C@]1(C(N)=O)N=C(c2ccc(OCCCO)cc2)O[C@H]1c1ccccc1N=[N+]=[N-]`, the composite z-score falls from 0.141 to 0.0598.

Compared with `C=C(COC)/C(=C/C[C@H](OC(=O)c1ccncc1)c1ccccc1OCCO)c1cnc2ccccc2c1`, `C=C(COC)C(=O)CC[C@@H](OC(=O)c1cccnc1)c1ccc(OCCO)cc1` is lower in composite z-score: -0.0524 for the first, -0.172 for the second.

Compared with `CN1C(=O)C2C=CC(C(O)c3ccccn3)N(N(c3ccccc3)c3ccccc3)C2C1=O` (stereo unspecified), `COc1cc(OC)c(C(O)C2C=CC3C(=O)N(c4ccccc4)C(=O)C3N2Nc2ccccc2)cc1Br` (stereo unspecified) is higher in composite z-score: 0.0276 for the first, 0.0393 for the second.

Compared with `NCCCCCCNC(=O)[C@@H]1C[C@@H]2C(=O)N[C@@H](CCCCN)C(=O)N2[C@@H]1c1cccc(OCCO)c1`, `C[N+](C)(C)CCCC[C@@H]1NC(=O)[C@H]2C[C@@H](C(=O)NCCCCCCN)[C@@H](c3ccc(O)cc3)N2C1=O` is lower in composite z-score: 0.221 for the first, 0.0797 for the second.

First: O=C1N(Cc2ccccc2)c2ccccc2[C@@H]2OC(c3ccc(OCCCO)cc3)=N[C@]12Cc1ccccc1
Second: [N-]=[N+]=Nc1ccccc1[C@@H]1OC(c2ccc(OCCCO)cc2)=N[C@]1(Cc1ccccc1)C(=O)NCC(O)CO (stereo partly specified)
The composite z-score of the first is lower: 0.06 for the first, 0.148 for the second.

First: CCCCCCCCCCC(O)C1C=CC2C(=O)N(C)C(=O)C2N1NC(=O)OC(C)(C)C (stereo unspecified)
Second: CCCC[C@@H](O)C1=C(COc2ccccc2)C[C@H]2C(=O)N(C)C(=O)[C@H]2[C@H]1CO
The composite z-score of the first is higher: -0.0272 for the first, -0.128 for the second.

Compared with `OCCCC1=CC(c2ccc(CN3CCCC3)cc2)N(Cc2sc3ccccc3c2Cl)CC1` (stereo unspecified), `COc1ccc([Si](C)(C)[C@@H]2[C@@H](CCO)O[C@]3(C(=O)N(Cc4ccc(N5CCCCC5=O)cc4)c4ccccc43)[C@H]2C)cc1` is higher in composite z-score: -0.221 for the first, 0.0344 for the second.

First: Cc1cc(C)c(C(O)C2C=CC3C(=O)N(c4ccccc4)C(=O)C3N2Nc2ccc(C(C)C)cc2)c(C)c1 (stereo unspecified)
Second: CN(C)c1ccc(C(O)C2C=CC3C(=O)N(c4ccccc4)C(=O)C3N2Nc2ccc([N+](=O)[O-])cc2)cc1 (stereo unspecified)
The composite z-score of the first is higher: 0.172 for the first, 0.0495 for the second.

Compared with `CO[C@H]1O[C@H](CO)[C@@H](OC(=O)Nc2ccccc2-c2ccccc2)[C@H](OC(=O)Nc2ccc3c(c2)OCO3)[C@H]1OC(=O)Nc1ccc2c(c1)OCO2`, `COCCCNC(=O)[C@@]1(Cc2ccccc2CN=[N+]=[N-])N=C(c2ccc(OCCCO)cc2)O[C@H]1c1ccccc1` is higher in composite z-score: 0.0555 for the first, 0.0693 for the second.

First: CC1CC/C=C\[C@H]2OC34C=CCN(c5ccc(Cl)cc5)C(=O)[C@H]3N(CCCCCO)C(=O)[C@]4(C)C2C(=O)O1 (stereo partly specified)
Second: CC(C)N1CC=CC23O[C@@H]4C=CCOC(=O)[C@@H]4[C@H]2C(=O)N(CCCO)[C@@H]3C1=O (stereo partly specified)
The composite z-score of the first is higher: -0.16 for the first, -0.188 for the second.

Compared with `CC(C)N1C(=O)c2ccccc2[C@@H](C(=O)NC2CC2)[C@@H]1c1ccc(CO)cc1`, `COC(=O)[C@@]1(Cc2ccc(OC)cc2)[C@H]2c3cc(C(=O)N(C)C)n(C[C@H](O)CO)c3C[C@H]2CN1C(=O)c1ccccc1` is higher in composite z-score: -0.0615 for the first, 0.263 for the second.

Compared with `C=C(/C(=C/C[C@@H](OC(C)=O)c1cccc(OCCO)c1)c1cc(C(=O)OC)ccc1OC)C(C)C`, `COC(=O)c1cn(C[C@@H](Cc2ccccc2)NC(=O)N[C@H](CO)CCc2oc(C(C)=O)c(C(=O)OC)c2C(=O)OC)nn1` is higher in composite z-score: -0.0799 for the first, -0.0602 for the second.

Going from `C=C[C@@H](COC(C)=O)N(C(=O)OC(C)(C)C)S(=O)(=O)c1ccc(Br)cc1` to `COc1ccc(CN(C2=CC[C@@]3(C(N)=O)C(=O)C(Cl)=C(Cl)C(=O)[C@@]3(C#N)C2)S(=O)(=O)c2ccc(Br)cc2)cc1`, the composite z-score falls from -0.0005 to -0.0657.

Going from `COC(=O)c1ccc([C@H](NC(=O)c2ccco2)[C@]2(C)C[C@H]2C2CCCCC2)cc1` to `CCOC(=O)C1=CC[C@@H](c2ccccc2C(F)(F)F)N(S(=O)(=O)c2ccc(C)cc2)[C@H]1c1ccc(C#N)cc1`, the composite z-score rises from -0.0301 to 0.0625.

`CC(C)[Si](C#C[Si](C(C)C)(C(C)C)C(C)C)(O[C@H](C)c1cn([C@H](CO)Cc2ccccc2)nn1)C(C)C` gave a composite z-score of -0.116.
